# Several values for one entry are separate records, joined by “and”; a condition that tells them apart may be missing. Equal entries are not always repeated. The campaign covered roughly 16,000 compounds. About 2,600 (16%) were called active. Roughly 20% stayed inconclusive and do not appear here. Calls come from the whole dose curve; as a rule, active = well fitted curve in the direction sought with a large enough effect; inconclusive = small, poorly fitted or top-dose-only effect, or effect the other way; inactive = no such curve, though single readings can be large or run the other way. A selection follows. Where a structure was tested more than once in an assay, its records may differ in their call.
# Biological target: Cytochrome P450 2D6 (Homo sapiens) (UniProt P10635)
# Sequence (P10635 whole entry, looked up): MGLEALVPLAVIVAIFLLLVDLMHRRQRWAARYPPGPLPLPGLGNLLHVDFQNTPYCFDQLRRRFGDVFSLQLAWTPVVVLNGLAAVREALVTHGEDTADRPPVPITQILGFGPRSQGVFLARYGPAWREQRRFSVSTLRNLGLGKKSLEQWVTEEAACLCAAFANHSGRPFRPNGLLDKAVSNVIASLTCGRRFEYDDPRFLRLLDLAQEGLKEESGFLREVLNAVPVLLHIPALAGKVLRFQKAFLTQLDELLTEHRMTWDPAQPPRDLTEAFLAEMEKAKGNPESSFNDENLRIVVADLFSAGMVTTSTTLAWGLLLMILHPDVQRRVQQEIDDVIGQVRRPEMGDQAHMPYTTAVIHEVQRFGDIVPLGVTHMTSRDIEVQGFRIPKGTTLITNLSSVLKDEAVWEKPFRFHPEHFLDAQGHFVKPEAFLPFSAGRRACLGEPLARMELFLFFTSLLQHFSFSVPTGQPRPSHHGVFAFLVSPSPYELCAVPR
# Assay: Cytochrome panel assay with activity outcomes
# Conditions: recombinant CYP, pro-luciferin dealkylation, luminescence, p450-cyp2d6; series mostly up to 57.1 µM; activity, negative = inhibition: at the top concentration
# % is set by controls: 0 for no effect and ±100 for the full control effect.
SMILES,"activity, negative = inhibition",AC50
CC(C)C[C@H](NC(=O)[C@@H]1O[C@H]1C(=O)O)C(=O)NCCCCN=C(N)N,,inactive
COc1ccc(N2C(=O)CC(S/C(N)=N/N=C(\C)c3cccs3)C2=O)cc1 (stereo unspecified),-13.2% (inactive),
CC1=NN(c2ccccc2)C(=O)/C1=C\N1CC(C)OC(C)C1 (stereo unspecified),19.5% (inactive),
COc1ccc(-c2ccc(=N)n(CCCC(=O)O)n2)cc1,,3.98 µM (active)
O=C(O)c1cc(=O)cc(C(=O)O)[nH]1,2.14% (inactive),
N#Cc1nc(-c2cccs2)oc1NCc1ccccc1,,4.47 µM (active)
CCCOc1ccc(OCCNC2CCCC2)cc1,,1.26 µM (active)
Cn1c(-c2ccc(Br)cc2)cnc1NCc1cccnc1,,0.501 µM (active)
O=C(Nc1ccccc1)N1CCCC2(CCNCC2)C1,-13.6% (inactive),
O=c1c(-c2cccs2)nc2cnc(Oc3cccc(Cl)c3)nc2n1C[C@H]1CCCO1,4.62% (inactive),
N#Cc1cccc(-c2cc(NCc3cccnc3)ncn2)c1,-18.8% (inactive),
O=C(O)c1ccc(NS(=O)(=O)Cc2ccccc2)cc1,0.0348% [at 11.4 µM] (inactive),
COc1ccc(S(N)(=O)=O)cc1C(=O)NCCCN1CCN(c2ccc(C)cc2)CC1,5.97% (inactive),
Cc1sc2ccccc2[n+]1CCC(C)S(=O)(=O)[O-] (stereo unspecified),10.3% (inactive),
COc1cc(NC(=O)Cc2c(C(=O)O)[nH]c3ccccc23)cc(OC)c1OC,8.14% (inactive),
Cc1cnn(-c2ccc3nnc(-c4ccc(Cl)cc4)n3n2)c1,-4.72% (inactive),
Nc1c(-c2cccs2)cnn1-c1nc(-c2ccc(F)cc2)cs1,14.5% (inactive),
CC1(C)CCCN(C(=O)c2coc(=O)c(Br)c2)C1,-10.2% (inactive),
CCOC(=O)c1c(NC(=S)Nc2ccccc2)sc2c1CCN(CCc1ccccc1)C2,,0.0708 µM (active)
CC1(C)[C@@H]2CC[C@]1(C)[C@@H](OC(=O)/C=C\c1ccccc1)C2,2.99% [at 11.4 µM] (inactive),
CC#CCCCC(=O)Nc1ccc(C(=O)O)cc1,14.3% (inactive),
CC1(C)CC(=O)C/C(=N/NC(=O)CCCOc2ccc(Cl)cc2Cl)C1,-22.8% (inactive),
Cc1nc2cnc(Oc3ccccc3)nc2n(CCc2ccccc2)c1=O,8.49% (inactive),
CCOc1ccc(C(C)=O)cc1N1C(=O)C2C(C1=O)C1C=CC2C12CC2 (stereo unspecified),-12.3% (inactive),
COc1ccc(/C(C)=N/NC(=O)c2ccc(N(C)C)cc2)cc1,-6.35% (inactive),
Cc1sc(NC(=O)/C=C/c2ccc(C(C)C)cc2)c(C#N)c1C,3.12% (inactive),

SMILES,"activity, negative = inhibition",AC50
Cc1cccc(CNc2ncnc3ccc(-c4ccc5c(c4)OCO5)cc23)c1,,0.501 µM (active)
O=C(O)CCc1ccc(-c2ccc(Cl)cc2)n1CCC(=O)O,14.3% (inactive),
C/C(=N\NC(=O)c1ccc(Cl)cc1)c1cccc(NC(=O)C(C)C)c1,,inactive
COCCn1c(=O)c(-c2ccccc2)nc2cnc(Oc3ccccc3)nc21,-1.57% (inactive),
Cc1ccc(S(=O)(=O)N[C@H](C(=O)O)C(C)C)cc1,3.72% [at 11.4 µM] (inactive),
CC[C@@]12CCCN3CCc4c(n(c5ccccc45)C(=O)C1)[C@H]32,,20 nM (active) and 251 nM (active)
CC(C)(Oc1ccc(Cl)cc1)C(=O)Nc1cccnc1,-19.7% (inactive),
O=C(Cn1nnc(-c2ccccc2)n1)OCc1ccccc1,-13.4% (inactive),
O=C(Cn1nnc2ccccc21)N/N=C\C=C\c1ccccc1,4.01% (inactive),
COc1ccc(OC)c2[nH]c(=O)c(CCNC(=O)COc3ccccc3)cc12,-8.87% (inactive),
O=c1c(-c2ccccc2)nc2cnc(N3CCOCC3)nc2n1-c1ccccc1,-6.6% (inactive),
Cc1cnc(CNc2ccnc(-c3ccoc3)n2)cn1,-4.01% (inactive),
CCCNC(=O)Nc1ccc2c(c1)nc(C)n2C,8.71% (inactive),
N[C@@H](C(=O)O)c1ccc(C(=O)O)c(C(=O)O)c1,,7.94 µM (active) and inactive
COC(=O)c1sccc1NC(=O)CSc1cc(Cl)ccc1Cl,-7.42% (inactive),
C/C(=N\N=C1\NC(=O)CC(C(=O)O)S1)c1cccs1 (stereo unspecified),-14.7% (inactive),
COc1ncc2nc(C)c(=O)n(CCc3ccccc3)c2n1,-4.71% (inactive),
O=C(NCCOc1nc(N2CCOCC2)nc(N2CCOCC2)n1)Nc1ccccc1,6.07% (inactive),
CCCCNc1c(C(=O)OCC)c(C)nc2c1cnn2CC,,inactive and 200 nM (active)
CCNc1ncc2nc(-c3cn(C)c4ccccc34)c(=O)n(CCC#N)c2n1,,3.98 µM (active)
CC[C@H]1C2=C3C(CC[C@H]4C(OC)OC[C@](C)([C@@H]34)N(C(=O)OC(C)(C)C)C2)C(CO)C1CO (stereo partly specified),3.96% (inactive),
CCCCC1CC(/C(C)=N/NC(N)=O)OC1=O (stereo unspecified),3.14% (inactive),
Cc1c(C(=O)O)oc2ccc(S(=O)(=O)NCc3ccc4c(c3)OCO4)cc12,,15.8 µM (active)
Cc1ccc(/C=C2\OC(=O)c3ccccc32)cc1,-8.38% (inactive),
CCOc1ccc(CNC(=O)C2CC(=O)N(C3CCCC3)C2)cc1OC (stereo unspecified),-1.57% (inactive),
O=C(O)CCCSc1nc2ccccc2s1,-8.66% [at 11.4 µM] (inactive),

SMILES,"activity, negative = inhibition",AC50
Nc1ccc(N2C(=O)c3ccccc3C2=O)c(Cl)c1,-4.95% (inactive),
C/C(=N\NC(N)=O)c1ccc(Cl)cc1,-3.5% (inactive),
O=C(c1cc(O)c(O)c([N+](=O)[O-])c1)c1ccccc1F,0.213% (inactive),
CC(C)C(=O)Nc1ccc(Sc2ccc(F)cc2)cc1,-18.6% (inactive),
COc1cc(/C=C2\SC(=S)N(Nc3ccccc3)C2=O)cc(OC)c1OC,-10.3% (inactive),
COc1ccc(-n2ccnc2SCC(=O)Nc2ccc(OC)cc2OC)cc1,-14.2% (inactive),
COC(=O)CN(c1ccc(OC)cc1)S(=O)(=O)c1c(C)noc1C,-8.3% (inactive),
C=CCN(CC=C)CC(O)Cn1c2ccccc2c2ccccc21 (stereo unspecified),,0.224 µM (active)
COc1cccc(-c2cncnc2NCc2ccc(OC)cc2OC)c1,,7.94 µM (active)
O=C1NC(=O)C(c2ccccc2)(c2ccccc2)N1,3.16% (inactive),
CS(=O)(=O)N1N=C(c2ccc(Br)cc2)CC1c1ccc2c(c1)OCO2 (stereo unspecified),,0.631 µM (active)
Cc1ccc(/C=C2\SC(=S)N(CCCC(=O)Nc3ccccn3)C2=O)cc1,-15.3% (inactive),
COC(=O)c1ccccc1N/C=C1\CCc2c(c(C)nn2-c2ccccn2)C1=O,2.73% (inactive),
CN(CCCNC(=O)C1CCN(S(=O)(=O)c2cccc3nsnc23)CC1)Cc1ccccc1,,5.01 µM (active)
COc1ccc([C@H](O)c2ccccn2)cc1,0.937% [at 11.4 µM] (inactive),
Cc1cccc(CNc2ncncc2-c2ccccc2Cl)c1,,2 µM (active)
CCOC(=O)c1c(-c2ccc(OC)cc2)csc1NC(=O)CCN1C(=O)c2ccccc2C1=O,-4.29% (inactive),
COC(=O)N1CCC2(CCCN(Cc3ccccc3)C2)CC1,,10 µM (active)
O=C(c1cccc(F)c1)N1CCC2(CCN(Cc3cc(C(F)(F)F)cc(C(F)(F)F)c3)CC2)CC1,0.176% (inactive),
COCC(=O)N1CCC2(CCCN(Cc3ccccc3)C2)CC1,-3.92% (inactive),
COc1ccc(C2(C(=O)N3CCOCC3)CCCC2)cc1,-19% (inactive),
COC(=O)Nc1nc2ccc(SC(C)C)cc2[nH]1,-3.07% [at 25.6 µM] (inactive),
CCSc1nc2c(c(=O)[nH]1)C(c1ccncc1)C(C(=O)OC(C)C)=C(C)N2 (stereo unspecified),-20.1% (inactive),
COc1ccc(/C=C(/C#N)C(=O)NC2CCCCC2)cc1Br,13.5% (inactive),
CN1CCN(c2ncc3nc(-c4cn(C)c5ccccc45)c(=O)n(-c4ccccc4)c3n2)CC1,-15.3% (inactive),
N#CCCn1c(=O)c(-c2cccs2)nc2cnc(Oc3cccc(Cl)c3)nc21,3.98% (inactive),

SMILES,"activity, negative = inhibition",AC50
CCCn1c(=O)c2c(ncn2C)n(CCC)c1=O,2.92% (inactive),
Cc1cc(Cc2cc(C)cc(C(C)(C)C)c2O)c(O)c(Cc2cc(C)cc(C(C)(C)C)c2O)c1,-2.96% [at 11.4 µM] (inactive),
CCCC(=O)Nc1nnc(Cc2ccccc2)s1,17.3% (inactive),
CCCC(=O)NNC(=O)Nc1ccccc1,0.27% (inactive),
COc1ncc2nc(-c3ccccc3)c(=O)n(-c3ccccc3)c2n1,-11.6% (inactive),
Cc1ccc(C)c(N2CCN(C(=O)C3CCN(S(=O)(=O)c4cccc5nsnc45)CC3)CC2)c1,-14.1% (inactive),
COc1ccc2nc(SCC(=O)NN)cc(C)c2c1,-12.7% (inactive),
O=S(=O)(NCc1cn2ccsc2n1)c1ccc(Oc2ccccc2)cc1,-5.31% (inactive),
CC(=O)N1N=C(c2cccc([N+](=O)[O-])c2)OC1c1ccccc1Cl (stereo unspecified),-11.9% (inactive),
COCCn1c(=O)c(-c2cn(C)c3ccccc23)nc2cnc(OCc3ccccc3)nc21,-5.75% (inactive),
O=C(O)CNC(=O)[C@@H](CS)Cc1ccccc1,-0.986% [at 25.6 µM] (inactive),
CCOC(=O)C1C(=O)C=C(c2ccc(C)cc2)CC1c1ccco1 (stereo unspecified),-21.1% (inactive),
C=CCc1ccccc1OC[C@H](O)CNC(C)C,,6.31 µM (active)
O=C1C2=C(Nc3cc([N+](=O)[O-])ccc3N2)O[C@@H]1c1c[nH]c2ccc(COc3ccccc3)cc12,5.7% [at 11.4 µM] (inactive),
Cc1noc(C)c1-c1cc(NC2CCNCC2)ncn1,7.12% (inactive),
O=C(Oc1ccccc1)N1CCC2(CCCN(c3ccc(-c4ccccc4)cc3)C2)CC1,3.39% (inactive),
CCCCOC(=O)C1=C(C)Nc2ncnn2C1c1cc(OC)ccc1OC (stereo unspecified),-4.71% (inactive),
CCn1c2ccccc2c2cc(NC(=O)CSc3nnc(-c4ccc(OC)c(OC)c4)n3N)ccc21,,14.1 µM (active)
C[C@H]1CC[C@H]2C(=O)N[C@H](Cc3ccccc3)C(=O)N2[C@@H]1c1ccccc1,-17.6% [at 11.4 µM] (inactive),
Cc1cc(NC(=O)CSc2nnc(-c3ccccc3)n2Cc2ccco2)no1,-9.41% (inactive),
COc1cc(C2C(C(=O)c3cccs3)=C(O)C(=O)N2Cc2ccco2)cc(OC)c1OC (stereo unspecified),17.7% (inactive),
CCOC(=O)c1sc(NC(=O)CCCCCN2C(=O)c3cccc4cccc(c34)C2=O)nc1C,-17.5% (inactive),
O=C(Nc1ccccc1N1CCOCC1)c1ccccc1[N+](=O)[O-],0.526% (inactive),

# Source: PubChem BioAssay AID1851 (National Center for Advancing Translational Sciences (NCATS), 2009)
